Reference: the supplement of paper PMC10849652
About 8,800 targets were measured; listed, in parts, are those with a hit and a random draw of the rest. About 0.5% of all pairs of compound and target were hits. Unmarked numbers belong to inactive results.

What was measured:
Assay in all cases: log2 fold change, soluble protein after heating vs DMSO (PISA); higher = thermal stabilisation; K562 lysate, 10 uM; active = over 0.2 and 3.5 SD of the protein, either way, in both replicates (recomputed)
lapatinib = compound: CS(=O)(=O)CCNCc1ccc(-c2ccc3ncnc(Nc4ccc(OCc5cccc(F)c5)c(Cl)c4)c3c2)o1 [lapatinib]
In short: (§1)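 The values are log-two fold changes in thermal stability compared with solvent controls and come from duplicates. They were obtained by TMTpro 16plex LC-MS/MS, with channel sums equalised, on the supernatant after 21,000xg for 90 min. That supernatant came from crude K562 extract at 1 mg/mL protein treated with 10 μM compound for 30 min, heated for 3 min across 48°C-58°C, pooled and brought to 0.5% NP-40 at 4°C.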

pictilisib = compound: CS(=O)(=O)N1CCN(Cc2cc3nc(-c4cccc5[nH]ncc45)nc(N4CCOCC4)c3s2)CC1 [pictilisib]
In short: as §1

crizotinib = compound: C[C@@H](Oc1cc(-c2cnn(C3CCNCC3)c2)cnc1N)c1c(Cl)ccc(F)c1Cl [crizotinib]
In short: as §1

[1] = compound: C[C@H](C1=CC=C(C=C1)C(=O)NC2=C3C=CNC3=NC=C2)N
In short: as §1

duvelisib = compound: C[C@H](Nc1ncnc2nc[nH]c12)c1cc2cccc(Cl)c2c(=O)n1-c1ccccc1 [duvelisib]
In short: as §1

gandotinib = compound: Cc1cc(Nc2cc(CN3CCOCC3)c3nc(C)c(Cc4ccc(Cl)cc4F)n3n2)n[nH]1 [gandotinib]
In short: as §1

tozasertib = compound: Cc1cc(Nc2cc(N3CCN(C)CC3)nc(Sc3ccc(NC(=O)C4CC4)cc3)n2)n[nH]1 [tozasertib]
In short: as §1

doramapimod = compound: Cc1ccc(-n2nc(C(C)(C)C)cc2NC(=O)Nc2ccc(OCCN3CCOCC3)c3ccccc23)cc1 [doramapimod]
In short: as §1

bafetinib = compound: Cc1ccc(NC(=O)c2ccc(CN3CC[C@H](N(C)C)C3)c(C(F)(F)F)c2)cc1Nc1nccc(-c2cncnc2)n1 [bafetinib]
In short: as §1

[2] = compound: Cc1cccc(CC(=O)N2CCc3c2ccc(-c2cn(C)c4ncnc(N)c24)c3F)n1
In short: as §1

nilotinib = compound: Cc1cn(-c2cc(NC(=O)c3ccc(C)c(Nc4nccc(-c5cccnc5)n4)c3)cc(C(F)(F)F)c2)cn1 [nilotinib]
In short: as §1

[3] = compound: Cc1nc(Nc2n[nH]c3c2CN(C(=O)N[C@H](CN(C)C)c2ccccc2)C3(C)C)c2sccc2n1
In short: as §1

dasatinib = compound: Cc1nc(Nc2ncc(C(=O)Nc3c(C)cccc3Cl)s2)cc(N2CCN(CCO)CC2)n1 [dasatinib]
In short: as §1

[4] = compound: Cc1ncc(-c2ccnc(Nc3ccc(S(C)(=O)=O)cc3)n2)n1C(C)C
In short: as §1

[5] = compound: Cn1cc(-c2ccc3c(c2)CCN3C(=O)Cc2cccc(C(F)(F)F)c2)c2c(N)ncnc21
In short: as §1

quisinostat = compound: Cn1cc(CNCC2CCN(c3ncc(C(=O)NO)cn3)CC2)c2ccccc21 [quisinostat]
In short: as §1

tipifarnib = compound: Cn1cncc1[C@@](N)(c1ccc(Cl)cc1)c1ccc2c(c1)c(-c1cccc(Cl)c1)cc(=O)n2C [tipifarnib]
In short: as §1

[6] = compound: NC(=O)Nc1cc(-c2cccc(F)c2)sc1C(=O)N[C@H]1CCCNC1
In short: as §1

[7] = compound: NC(=O)c1cnc(N[C@@H]2CCCC[C@@H]2N)nc1Nc1cccc(-n2nccn2)c1
In short: as §1

[8] = compound: NC1(c2ccc(-c3nc4ccn5c(=O)[nH]nc5c4cc3-c3ccccc3)cc2)CCC1
In short: as §1

Chain of UniProt Q8NA72 (Q8NA72 whole entry, looked up): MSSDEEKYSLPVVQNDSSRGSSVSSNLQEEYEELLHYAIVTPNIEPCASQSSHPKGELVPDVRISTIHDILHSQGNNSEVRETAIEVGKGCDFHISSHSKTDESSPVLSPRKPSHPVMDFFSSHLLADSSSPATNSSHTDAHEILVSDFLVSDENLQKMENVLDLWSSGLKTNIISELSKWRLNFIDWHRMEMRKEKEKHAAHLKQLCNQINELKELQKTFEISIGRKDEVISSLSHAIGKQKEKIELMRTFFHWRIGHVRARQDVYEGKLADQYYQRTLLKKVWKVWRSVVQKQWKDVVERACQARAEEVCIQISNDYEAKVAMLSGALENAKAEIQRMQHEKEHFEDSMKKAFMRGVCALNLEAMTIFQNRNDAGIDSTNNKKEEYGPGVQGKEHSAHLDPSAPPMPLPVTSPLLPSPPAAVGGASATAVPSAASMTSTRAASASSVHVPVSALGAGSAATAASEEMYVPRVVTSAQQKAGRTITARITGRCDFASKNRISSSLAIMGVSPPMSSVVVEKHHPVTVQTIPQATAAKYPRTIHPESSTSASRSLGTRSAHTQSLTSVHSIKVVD
Chain of UniProt Q05655 (Q05655 whole entry, looked up): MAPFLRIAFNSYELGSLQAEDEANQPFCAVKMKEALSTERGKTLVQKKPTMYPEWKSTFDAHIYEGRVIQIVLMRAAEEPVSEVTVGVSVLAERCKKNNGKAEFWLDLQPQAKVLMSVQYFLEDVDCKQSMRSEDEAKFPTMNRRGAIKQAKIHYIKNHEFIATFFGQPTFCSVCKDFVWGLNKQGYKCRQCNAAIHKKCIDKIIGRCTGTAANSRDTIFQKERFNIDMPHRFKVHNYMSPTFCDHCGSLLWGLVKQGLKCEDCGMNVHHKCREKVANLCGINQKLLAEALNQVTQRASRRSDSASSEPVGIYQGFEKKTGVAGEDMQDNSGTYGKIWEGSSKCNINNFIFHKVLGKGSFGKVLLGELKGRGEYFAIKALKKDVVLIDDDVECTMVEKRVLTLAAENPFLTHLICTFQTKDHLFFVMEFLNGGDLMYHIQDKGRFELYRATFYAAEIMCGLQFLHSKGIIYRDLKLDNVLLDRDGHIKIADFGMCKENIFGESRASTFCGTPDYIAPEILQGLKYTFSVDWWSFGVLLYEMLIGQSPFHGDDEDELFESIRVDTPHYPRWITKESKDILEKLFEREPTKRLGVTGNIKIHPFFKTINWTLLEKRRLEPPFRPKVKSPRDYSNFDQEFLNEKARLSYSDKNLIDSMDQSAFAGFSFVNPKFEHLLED
Chain of UniProt Q99755 (Q99755 whole entry, looked up): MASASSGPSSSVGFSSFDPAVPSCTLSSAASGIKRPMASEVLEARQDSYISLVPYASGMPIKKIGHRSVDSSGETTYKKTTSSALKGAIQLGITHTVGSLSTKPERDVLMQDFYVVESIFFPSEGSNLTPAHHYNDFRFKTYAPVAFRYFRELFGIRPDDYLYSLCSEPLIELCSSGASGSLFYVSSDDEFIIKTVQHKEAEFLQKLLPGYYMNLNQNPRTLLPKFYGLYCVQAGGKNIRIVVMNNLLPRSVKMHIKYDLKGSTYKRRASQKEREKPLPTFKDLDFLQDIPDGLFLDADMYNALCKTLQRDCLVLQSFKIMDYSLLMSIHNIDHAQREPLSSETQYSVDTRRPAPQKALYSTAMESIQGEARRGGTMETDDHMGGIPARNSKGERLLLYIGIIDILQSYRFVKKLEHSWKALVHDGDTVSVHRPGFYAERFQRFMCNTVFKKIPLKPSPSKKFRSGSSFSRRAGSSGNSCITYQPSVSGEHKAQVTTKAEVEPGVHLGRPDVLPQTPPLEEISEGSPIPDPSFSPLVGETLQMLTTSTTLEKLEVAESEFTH
Chain of UniProt Q8NAV1 (Q8NAV1 whole entry, looked up): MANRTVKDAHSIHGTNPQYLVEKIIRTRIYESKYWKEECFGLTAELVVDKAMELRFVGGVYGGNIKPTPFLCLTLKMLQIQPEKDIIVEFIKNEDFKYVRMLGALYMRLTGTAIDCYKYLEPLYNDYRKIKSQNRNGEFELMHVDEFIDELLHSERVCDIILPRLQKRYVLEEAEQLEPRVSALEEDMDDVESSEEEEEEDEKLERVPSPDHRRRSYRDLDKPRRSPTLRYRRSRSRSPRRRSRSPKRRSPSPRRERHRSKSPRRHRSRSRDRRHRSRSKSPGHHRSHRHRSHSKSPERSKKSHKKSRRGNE
Chain of UniProt Q6EEV4 (Q6EEV4 whole entry, looked up): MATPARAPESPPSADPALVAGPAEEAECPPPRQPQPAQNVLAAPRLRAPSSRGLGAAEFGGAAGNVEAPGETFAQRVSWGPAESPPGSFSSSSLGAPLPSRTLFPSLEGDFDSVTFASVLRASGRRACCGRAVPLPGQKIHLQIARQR
Chain of UniProt O43741 (O43741 whole entry, looked up): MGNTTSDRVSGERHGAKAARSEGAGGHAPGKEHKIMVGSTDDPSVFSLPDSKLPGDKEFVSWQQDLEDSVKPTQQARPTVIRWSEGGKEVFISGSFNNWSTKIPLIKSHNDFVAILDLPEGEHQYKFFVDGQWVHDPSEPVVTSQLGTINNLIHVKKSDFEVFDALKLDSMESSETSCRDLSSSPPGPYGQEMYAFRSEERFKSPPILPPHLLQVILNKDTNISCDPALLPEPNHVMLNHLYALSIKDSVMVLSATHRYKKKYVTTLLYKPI
Chain of UniProt Q16877 (Q16877 whole entry, looked up): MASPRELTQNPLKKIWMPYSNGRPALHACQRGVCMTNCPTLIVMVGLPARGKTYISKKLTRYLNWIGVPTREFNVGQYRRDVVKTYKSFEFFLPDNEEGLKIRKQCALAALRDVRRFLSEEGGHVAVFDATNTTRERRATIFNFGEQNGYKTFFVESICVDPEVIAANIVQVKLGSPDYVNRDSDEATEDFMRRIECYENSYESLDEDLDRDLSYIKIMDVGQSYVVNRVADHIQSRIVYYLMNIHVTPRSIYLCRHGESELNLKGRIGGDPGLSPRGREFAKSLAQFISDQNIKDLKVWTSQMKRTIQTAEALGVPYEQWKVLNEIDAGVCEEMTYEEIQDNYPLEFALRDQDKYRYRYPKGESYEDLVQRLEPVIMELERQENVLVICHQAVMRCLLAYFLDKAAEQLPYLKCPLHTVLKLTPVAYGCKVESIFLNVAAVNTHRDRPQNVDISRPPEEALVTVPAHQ
Chain of UniProt Q15173 (Q15173 whole entry, looked up): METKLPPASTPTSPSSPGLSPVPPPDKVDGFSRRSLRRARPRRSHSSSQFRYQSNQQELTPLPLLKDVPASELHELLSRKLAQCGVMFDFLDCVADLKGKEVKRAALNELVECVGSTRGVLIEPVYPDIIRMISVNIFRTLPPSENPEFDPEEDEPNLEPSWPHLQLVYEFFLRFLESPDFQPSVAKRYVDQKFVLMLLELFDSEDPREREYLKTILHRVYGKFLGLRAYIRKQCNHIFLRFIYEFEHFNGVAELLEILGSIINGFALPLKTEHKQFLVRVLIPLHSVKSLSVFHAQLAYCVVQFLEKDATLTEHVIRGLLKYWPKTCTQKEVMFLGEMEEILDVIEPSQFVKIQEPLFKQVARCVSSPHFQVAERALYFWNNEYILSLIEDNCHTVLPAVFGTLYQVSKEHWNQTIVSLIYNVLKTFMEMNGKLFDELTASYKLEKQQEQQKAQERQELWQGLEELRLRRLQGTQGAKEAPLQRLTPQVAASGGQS
Chain of UniProt O14744 (O14744 whole entry, looked up): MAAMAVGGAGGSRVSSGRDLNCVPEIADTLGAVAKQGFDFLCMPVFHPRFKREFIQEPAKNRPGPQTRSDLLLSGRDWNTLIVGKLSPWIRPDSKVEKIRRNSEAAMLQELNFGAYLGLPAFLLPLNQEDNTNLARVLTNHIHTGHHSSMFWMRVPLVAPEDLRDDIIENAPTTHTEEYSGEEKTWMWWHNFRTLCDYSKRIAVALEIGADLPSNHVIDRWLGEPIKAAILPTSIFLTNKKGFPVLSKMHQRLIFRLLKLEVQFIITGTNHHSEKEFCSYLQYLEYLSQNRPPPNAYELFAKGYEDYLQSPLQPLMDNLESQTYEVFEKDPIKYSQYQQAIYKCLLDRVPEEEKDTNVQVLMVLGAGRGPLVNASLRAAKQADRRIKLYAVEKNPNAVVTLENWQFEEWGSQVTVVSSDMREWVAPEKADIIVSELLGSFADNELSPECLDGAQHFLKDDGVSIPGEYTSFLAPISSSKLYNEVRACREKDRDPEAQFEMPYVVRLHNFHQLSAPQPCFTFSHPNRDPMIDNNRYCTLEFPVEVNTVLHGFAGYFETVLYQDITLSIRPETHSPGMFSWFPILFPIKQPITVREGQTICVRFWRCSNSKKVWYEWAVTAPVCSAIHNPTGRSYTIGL
Chain of UniProt O43663 (O43663 whole entry, looked up): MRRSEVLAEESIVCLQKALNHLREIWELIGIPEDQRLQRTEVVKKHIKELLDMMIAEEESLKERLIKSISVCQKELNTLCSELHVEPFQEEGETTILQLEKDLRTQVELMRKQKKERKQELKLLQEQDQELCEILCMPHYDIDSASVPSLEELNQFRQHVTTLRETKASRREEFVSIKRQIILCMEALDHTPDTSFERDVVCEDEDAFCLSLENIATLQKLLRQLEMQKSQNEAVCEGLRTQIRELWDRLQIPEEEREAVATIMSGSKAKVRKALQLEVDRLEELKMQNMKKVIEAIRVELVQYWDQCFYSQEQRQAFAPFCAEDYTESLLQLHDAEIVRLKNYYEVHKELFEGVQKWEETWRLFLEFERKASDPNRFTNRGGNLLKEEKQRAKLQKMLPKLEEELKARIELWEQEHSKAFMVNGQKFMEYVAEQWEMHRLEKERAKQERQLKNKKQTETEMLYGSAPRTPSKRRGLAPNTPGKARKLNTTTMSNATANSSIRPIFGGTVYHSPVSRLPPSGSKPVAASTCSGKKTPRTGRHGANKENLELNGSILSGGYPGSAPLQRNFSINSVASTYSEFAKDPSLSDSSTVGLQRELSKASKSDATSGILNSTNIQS
Chain of UniProt Q93096 (Q93096 whole entry, looked up): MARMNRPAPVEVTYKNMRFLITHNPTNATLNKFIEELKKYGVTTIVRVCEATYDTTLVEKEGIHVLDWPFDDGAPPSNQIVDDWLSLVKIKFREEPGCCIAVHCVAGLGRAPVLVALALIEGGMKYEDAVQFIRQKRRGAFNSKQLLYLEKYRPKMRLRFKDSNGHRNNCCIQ

Target	log2 fold change (lapatinib)	log2 fold change (pictilisib)	log2 fold change (crizotinib)	log2 fold change [1]	log2 fold change (duvelisib)	log2 fold change (gandotinib)	log2 fold change (tozasertib)	log2 fold change (doramapimod)	log2 fold change (bafetinib)	log2 fold change [2]	log2 fold change (nilotinib)	log2 fold change [3]	log2 fold change (dasatinib)	log2 fold change [4]	log2 fold change [5]	log2 fold change (quisinostat)	log2 fold change (tipifarnib)	log2 fold change [6]	log2 fold change [7]	log2 fold change [8]
PRKCD (UniProt Q05655)	-0.143	0.003	-0.011	-0.135	0.024	0.009	0.015	0.005	-0.069	0.007	0.002	0.193	-0.053	0.056	0	0.002	-0.013	-0.013	0.218	0.021
PRPF38A (UniProt Q8NAV1)	-0.001	0.039	-0.248	-0.399 (active)	0.03	0.024	-0.034	0.012	-0.055	0.121	0.076	0.018	-0.055	-0.088	-0.001	-0.452 (active)	-0.016	0.092	0.003	0.049
PPP2R5B (UniProt Q15173)	-0.089	-0.064	0.075	-0.017	0.021	-0.168	0.04	0.005	0.054	-0.036	–	–	0.018	–	0.021	0.058	–	-0.025	0.011	-0.015
PTP4A1 (UniProt Q93096)	-0.002	0.008	0.09	0.133	0.023	-0.031	0.001	-0.009	-0.042	-0.055	-0.035	0.005	0.026	-0.057	0	0.151	0.011	-0.059	-0.011	-0.029
PIP5K1A (UniProt Q99755)	-0.117	0.07	-0.168	0.03	-0.043	-0.013	–	0.093	-0.062	-0.034	-0.091	0.011	-0.137	-0.082	0.033	-0.165	0.032	0.034	-0.041	0.01
PCYT1B (UniProt Q9Y5K3)	0.008	0.004	0.025	-0.044	-0.007	0.193	0.008	-0.003	-0.127	0.239 (active)	-0.079	-0.003	0	0.022	-0.026	0.039	0.047	-0.023	-0.008	0.054
PPT2 isoform 3 (UniProt Q9UMR5)	-0.053	-0.032	0.035	0.058	0.06	0.016	0.004	0	0.005	-0.05	0.01	-0.019	0.006	-0.019	0.025	-0.004	-0.025	0.032	0.002	0.02
PFKFB4 (UniProt Q16877)	-0.008	-0.061	-0.034	-0.027	0.011	-0.044	-0.012	0.009	-0.003	0.039	–	–	0.009	–	-0.045	0.059	–	-0.024	0.015	0.013
PRKAB2 (UniProt O43741)	-0.029	0.09	-0.013	-0.698 (active)	0.019	0.25	0.111	0.039	0.052	0.142	0.033	0.203	-0.049	0.106	0.042	-0.031	-0.031	0.14	0.036	0.023
PDS5A (UniProt Q29RF7)	-0.024	-0.053	-0.123	-0.09	0.023	-0.127	0.008	0.006	-0.075	0.125	-0.013	-0.002	-0.081	-0.003	0.008	-0.113	0.001	0.047	0.011	-0.023
PEX2 (UniProt P28328)	-0.081	0.035	-0.041	-0.04	-0.031	0.096	–	-0.151	-0.218	0.149	0.059	-0.158	-0.078	-0.041	0.039	0.054	0.048	0.143	0.116	-0.106
POLR2M (UniProt Q6EEV4)	0.047	-0.07	-0.064	0.026	-0.049	-0.154	0.055	-0.041	-0.116	0.046	–	–	0.02	–	-0.2	0.011	–	0.032	-0.015	0.076
POC5 (UniProt Q8NA72)	-0.133	-0.12	0.02	0.022	-0.041	0.107	-0.086	-0.023	0.051	0.031	0.01	0.058	-0.159	0.09	-0.081	0.007	0.005	-0.005	-0.128	0.034
PHKB isoform 3 (UniProt Q93100)	-0.042	0.025	0.026	-0.126	-0.025	0.127	-0.021	-0.061	-0.012	0.027	-0.007	0.121	-0.023	0.001	0.008	-0.063	-0.035	0.28 (active)	0.004	-0.058
PRC1 (UniProt O43663)	-0.014	-0.007	-0.109	0.023	0.059	-0.003	0.017	0.004	-0.079	0.025	0.013	-0.008	-0.012	-0.007	0.05	-0.035	-0.011	0.009	-0.002	-0.044
PRKCSH (UniProt K7ELL7)	-0.009	0.028	0.061	0.181	0.1	-0.047	0.062	-0.044	0.031	-0.019	-0.013	-0.163	0.014	0.125	-0.015	0.04	0.024	0.024	-0.032	-0.031
PRMT5 (UniProt O14744)	-0.029	-0.012	0	-0.02	0.158	0.011	0.017	-0.004	-0.021	-0.008	0	0.005	0.094	-0.024	-0.028	-0.027	0	0.035	-0.015	-0.019
